Activity calls are given as the source filed them.
Experiments:
[1] = optical density shifts of acrAB sulA E. coli – strain DRC41, OD650, 48 h, E. coli filamentation inducer project, primary screen (AID 1152); details: higher = more signal, called active from +8 up or from −8 down;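 note: E. coli MC1000 strain DRC41 lacking acrAB efflux pump and sulA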
[2] = probe aLefty1 binding on compound microarray – biochemical, small-molecule microarray, 635/667 nm fluorescence, primary screen (AID 1153); details: higher = more signal;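 note: score merges spot fluorescence with signal-to-noise ratio from the scanned slide images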
[3] = plasmodial surface anion channel blockers, osmotic lysis – cell-based, P. falciparum Indochina, OD700, 1 h, primary screen (AID 1154); details: P. falciparum Indochina infected RBC osmotic lysis, higher = more signal, called active from +8 up or from −8 down
[4] = plasmodial surface anion channel blockers, osmotic lysis – cell-based, P. falciparum Indochina, OD700, 2 h, primary screen (AID 1155);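 note: lysis reports solute entry through the parasite surface anion channel PSAC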; details: P. falciparum Indochina infected erythrocytes, higher = more signal, called active from +8 up or from −8 down
[5] = changes in parasitized red cell lysis, either direction – P. falciparum Indochina, OD700, 3 h, PSAC antagonist project, primary screen (AID 1156); details: P. falciparum-infected erythrocytes, osmotic lysis, higher = more signal, called active from +8 up or from −8 down
[6] = plasmodial surface anion channel blockers, osmotic lysis – cell-based, P. falciparum Indochina, OD700, 18 h, primary screen (AID 1157); details: P. falciparum Indochina infected erythrocytes, osmotic lysis OD700, 18 h; higher = more signal, called active from +8 up or from −8 down
[7] = S6 kinase pathway phospho-S6 level changes – cell-based, A549, cytoblot, luminescence, serum-stimulated, primary screen (AID 1158); details: 5 h, higher = more signal;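 note: serum-stimulated A549 lung adenocarcinoma cells; signal is phosphorylated S6 detected by cytoblot immunostaining with HRP secondary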
[8] = target: NADPH oxidase 2 (Homo sapiens) (UniProt P04839); assay: compounds shifting NOX2 Amplex Red fluorescence – cell-based, HEK293-NOX2, PMA-stimulated, NOX inhibitor project, primary screen (AID 1159); details: 45 min, higher = more signal, called active from +8 up or from −8 down; note: test concentration not given here
Chain of NADPH oxidase 2 (Homo sapiens) (P04839 whole entry, looked up): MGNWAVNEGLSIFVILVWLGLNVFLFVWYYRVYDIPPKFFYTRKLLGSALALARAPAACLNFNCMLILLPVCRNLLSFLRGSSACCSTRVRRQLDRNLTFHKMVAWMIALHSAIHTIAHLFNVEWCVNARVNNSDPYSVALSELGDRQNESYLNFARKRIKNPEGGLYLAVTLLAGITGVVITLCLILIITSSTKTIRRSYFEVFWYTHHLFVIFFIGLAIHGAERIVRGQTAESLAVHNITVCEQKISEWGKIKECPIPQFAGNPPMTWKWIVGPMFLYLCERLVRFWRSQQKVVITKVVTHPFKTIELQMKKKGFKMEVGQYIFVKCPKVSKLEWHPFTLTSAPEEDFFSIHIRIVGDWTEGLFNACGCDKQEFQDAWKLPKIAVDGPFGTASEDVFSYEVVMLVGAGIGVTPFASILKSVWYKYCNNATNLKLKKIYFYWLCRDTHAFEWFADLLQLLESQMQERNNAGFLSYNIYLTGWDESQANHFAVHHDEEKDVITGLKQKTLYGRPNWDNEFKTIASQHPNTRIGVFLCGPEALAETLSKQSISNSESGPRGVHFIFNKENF

[9] = target: NADPH oxidase 4 (Homo sapiens) (UniProt Q9NPH5); assay: compounds shifting NOX4 Amplex Red fluorescence – cell-based, HEK293-NOX4, tetracycline-induced, NOX inhibitor project, primary screen (AID 1160); details: HEK293-NOX4, Amplex Red H2O2 fluorescence, 45 min; higher = more signal, called active from +8 up or from −8 down
Chain of NADPH oxidase 4 (Homo sapiens) (Q9NPH5 whole entry, looked up): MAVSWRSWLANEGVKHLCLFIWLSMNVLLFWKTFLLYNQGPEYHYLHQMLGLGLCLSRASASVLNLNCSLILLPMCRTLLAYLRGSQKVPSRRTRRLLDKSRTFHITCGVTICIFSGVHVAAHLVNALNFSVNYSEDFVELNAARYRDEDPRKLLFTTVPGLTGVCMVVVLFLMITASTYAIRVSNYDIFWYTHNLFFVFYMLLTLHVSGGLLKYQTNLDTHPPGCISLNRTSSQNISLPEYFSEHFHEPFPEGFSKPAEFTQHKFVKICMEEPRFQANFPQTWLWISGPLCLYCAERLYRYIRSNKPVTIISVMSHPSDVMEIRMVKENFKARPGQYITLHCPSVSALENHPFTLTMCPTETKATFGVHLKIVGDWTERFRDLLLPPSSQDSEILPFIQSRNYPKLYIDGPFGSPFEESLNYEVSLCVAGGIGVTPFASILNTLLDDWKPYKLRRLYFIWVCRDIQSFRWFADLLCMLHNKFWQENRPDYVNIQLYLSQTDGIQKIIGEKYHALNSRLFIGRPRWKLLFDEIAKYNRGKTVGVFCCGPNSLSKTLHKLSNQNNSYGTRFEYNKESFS

[10] = target: NADPH oxidase 5 (Homo sapiens) (UniProt Q96PH1); assay: compounds shifting NOX5 Amplex Red fluorescence – cell-based, HEK293-NOX5, NOX inhibitor project, primary screen (AID 1161); details: HEK293-NOX5, ionomycin, 45 min, higher = more signal
Chain of NADPH oxidase 5 (Homo sapiens) (Q96PH1 whole entry, looked up): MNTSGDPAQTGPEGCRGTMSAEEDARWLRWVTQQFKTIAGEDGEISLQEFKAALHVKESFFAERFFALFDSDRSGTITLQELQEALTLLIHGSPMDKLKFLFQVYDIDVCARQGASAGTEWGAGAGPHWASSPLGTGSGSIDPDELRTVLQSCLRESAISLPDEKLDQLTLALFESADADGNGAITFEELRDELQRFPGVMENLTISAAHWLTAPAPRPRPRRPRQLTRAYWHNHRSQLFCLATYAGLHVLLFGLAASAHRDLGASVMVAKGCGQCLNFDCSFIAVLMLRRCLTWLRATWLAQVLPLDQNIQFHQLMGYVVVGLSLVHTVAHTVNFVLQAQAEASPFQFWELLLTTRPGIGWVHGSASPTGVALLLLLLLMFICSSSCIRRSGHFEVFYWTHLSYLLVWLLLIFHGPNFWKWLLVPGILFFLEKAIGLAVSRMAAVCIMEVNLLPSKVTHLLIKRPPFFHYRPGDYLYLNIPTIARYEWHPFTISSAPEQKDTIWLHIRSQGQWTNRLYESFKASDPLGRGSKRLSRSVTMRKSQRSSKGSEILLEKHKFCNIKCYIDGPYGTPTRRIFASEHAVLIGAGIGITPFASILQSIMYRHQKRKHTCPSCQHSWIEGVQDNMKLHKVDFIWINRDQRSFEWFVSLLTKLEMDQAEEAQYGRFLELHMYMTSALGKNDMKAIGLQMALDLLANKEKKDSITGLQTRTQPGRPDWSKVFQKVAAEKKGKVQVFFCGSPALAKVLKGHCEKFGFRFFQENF

[11] = compound effects on lung adenocarcinoma cell viability – A549, calcein-AM fluorescence, 48 h, basal, profiling panel (AID 1162); details: higher = more signal; note: test concentration not given here
[12] = compound effects on differentiated 3T3-L1 adipocyte viability – cell-based, 3T3-L1 adipocytes, calcein-AM fluorescence, 48 h, basal, profiling panel (AID 1163); details: 3T3-L1 adipocytes viability, higher = more signal; note: test concentration not given here
[13] = compound effects on hepatocellular carcinoma cell viability – HepG2, calcein-AM fluorescence, 48 h, basal, profiling panel (AID 1164); details: higher = more signal; note: test concentration not given here
[14] = compound effects on multiple myeloma cell viability – MM1S, calcein-AM fluorescence, 48 h, basal, profiling panel (AID 1165); details: higher = more signal;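 note: viability of MM1S multiple myeloma cells under basal unstimulated conditions; test concentration not given here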
[15] = calcein-AM signal in unstimulated myeloma cells – cell-based, calcein-AM fluorescence, 48 h, PK04 Diversity Set, profiling panel (AID 1166); details: RPMI8226 myeloma viability, higher = more signal;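 note: cells grown under basal conditions without added stimulus; test concentration not given here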
[16] = JC-1 mitochondrial signal, unstimulated HepG2 cells – cell-based, JC-1 fluorescence, 24 h, 100 nL compound, profiling panel (AID 1167); details: HepG2 mitochondrial potential, higher = more signal; note: test concentration not given here
[17] = JC-1 mitochondrial signal, unstimulated adipocytes – cell-based, JC-1 fluorescence, 3T3-L1 adipocytes, 24 h, 100 nL compound, profiling panel (AID 1168); details: JC-1 mitochondrial fluorescence, higher = more signal, called active from +8 up or from −8 down; note: test concentration not given here
[18] = JC-1 mitochondrial signal, unstimulated myeloma cells – cell-based, JC-1 fluorescence, RPMI8226, 24 h, 100 nL compound, profiling panel (AID 1169); details: JC-1 mitochondrial potential fluorescence, higher = more signal; note: test concentration not given here
[19] = JC-1 mitochondrial signal, unstimulated MM1S myeloma – cell-based, JC-1 fluorescence, 24 h, 100 nL compound, profiling panel (AID 1170); details: MM1S mitochondrial potential, higher = more signal; note: test concentration not given here
[20] = resazurin metabolic signal in A549 cells – cell-based, resazurin fluorescence, 24 h, PK04 Diversity Set, profiling panel (AID 1171); details: A549 viability, higher = more signal, called active from +8 up or from −8 down; note: test concentration not given here

SMILES | z-score [1] | composite z-score [2] | z-score [3] | z-score [4] | z-score [5] | z-score [6] | z-score [7] | z-score [8] | z-score [9] | z-score [10] | z-score [11] | z-score [12] | z-score [13] | z-score [14] | z-score [15] | z-score [16] | z-score [17] | z-score [18] | z-score [19] | z-score [20]
O=C(CS)NCCCCCNC(=O)[C@H]1C[C@H]2C(=O)NCC(=O)N2[C@H]1c1ccc(O)cc1 | 1.43 (inactive) | -0.479 | 0.279 (inactive) | -0.723 (inactive) | -0.813 (inactive) | -2.32 (inactive) | -0.0935 | -0.297 (inactive) | 0.243 (inactive) | 1.16 | 0.67 | 0.537 | -0.815 | 0.0607 | -0.261 | -0.557 | 0.185 (inactive) | 0.415 | -0.167 | 0.847 (inactive)
C=C[C@H](C)[C@@H](OC(=O)Nc1ccc(SC)cc1)c1ccc(O)c2ccccc12 | -0.751 (inactive) | 0.0942 | 27.7 (active) | 9.84 (active) | 2.51 (inactive) | 1.31 (inactive) | 1.23 | -5.52 (inactive) | -1.45 (inactive) | 0.894 | -0.89 | 0.0148 | -1.87 | -2.68 | -4.27 | -3.23 | -0.475 (inactive) | -0.934 | -1.59 | -0.774 (inactive)
COC(=O)[C@@]1(Cc2ccc(OC)cc2)[C@H]2c3cc(C(=O)N4CCCC4)n(CCc4ccc(O)c(O)c4)c3C[C@H]2CN1C(=O)c1ccccc1 | -1.84 (inactive) | 0.378 | 5.39 (inactive) | 0.451 (inactive) | 2.1 (inactive) | 0.912 (inactive) | 0.198 | -3.75 (inactive) | -8.38 (active) | -7.92 | -0.393 | 0.609 | -0.0727 | -3.36 | -2.19 | 0.923 | -1.13 (inactive) | -0.445 | -1.13 | -0.0046 (inactive)
COc1ccc(C(O)C2C=CC3C(=O)N(C)C(=O)C3N2NC(=O)OC(C)(C)C)c2ccccc12 (stereo not given) | -1.17 (inactive) | 0.445 | 1.9 (inactive) | 1.09 (inactive) | 0.0084 (inactive) | 1.2 (inactive) | -1.16 | -0.674 (inactive) | -1.92 (inactive) | 0.384 | -0.844 | -0.769 | -1.99 | 0.18 | -0.463 | -2.62 | 0.549 (inactive) | 0.674 | 0.932 | 1.94 (inactive)
COC(=O)[C@@]1(Cc2ccccc2)[C@H]2c3cc(C(=O)N4CCCC4)n(Cc4ccc(O)c(OC)c4)c3C[C@H]2CN1C(=O)c1ccccc1 | -1.64 (inactive) | 0.0147 | 3.85 (inactive) | 0.496 (inactive) | 0.393 (inactive) | 0.618 (inactive) | -0.347 | -2.57 (inactive) | -6.07 (inactive) | -3.82 | 0.114 | 0.0713 | 0.876 | -1.27 | -1.65 | 0.848 | -1.63 (inactive) | 0.332 | -0.601 | -1.5 (inactive)
CC(C)[Si](C#CCCCC#N)(O[C@H](c1ccccc1)c1cn(Cc2cccc(Cl)c2)nn1)C(C)C | 1.65 (inactive) | 0.0496 | 0.614 (inactive) | 1.24 (inactive) | -0.187 (inactive) | 1.04 (inactive) | 0.573 | -6.2 (inactive) | 0.194 (inactive) | 0.528 | -1.13 | -0.75 | -0.626 | -0.883 | -4.19 | 6.65 | -0.108 (inactive) | -0.882 | -1.56 | 0.268 (inactive)
CC(C)NC(=O)[C@@]1(Cc2ccccc2I)c2ccccc2C(=O)N(Cc2ccccc2Cl)[C@H]1c1ccc(CO)cc1 | -0.522 (inactive) | 0.223 | 10.7 (active) | 1.77 (inactive) | 0.614 (inactive) | 1.06 (inactive) | 0.026 | 0.284 (inactive) | 0.904 (inactive) | 0.774 | -0.271 | 0.0063 | 0.768 | -1.59 | -2.03 | -0.274 | 0.131 (inactive) | 0.0101 | -0.756 | 0.0211 (inactive)

Reference: PubChem BioAssay
